# A number with no mark means an inactive call.
# Legend:
# Assay in all cases: log2 ratio of Biotin-Ahx-Ub-VS probe labelling (fragment/DMSO); higher = less target engagement (more negative = stronger competition), active = hit call of the paper (q ≤ 0.05, log2 ratio ≤ -1)
# Details in all cases: compound concentration: 200 uM; treatment time: 3 h
# [1] = target: T1, USP42 (UniProt Q9H9J4)
# T1 sequence (whole entry): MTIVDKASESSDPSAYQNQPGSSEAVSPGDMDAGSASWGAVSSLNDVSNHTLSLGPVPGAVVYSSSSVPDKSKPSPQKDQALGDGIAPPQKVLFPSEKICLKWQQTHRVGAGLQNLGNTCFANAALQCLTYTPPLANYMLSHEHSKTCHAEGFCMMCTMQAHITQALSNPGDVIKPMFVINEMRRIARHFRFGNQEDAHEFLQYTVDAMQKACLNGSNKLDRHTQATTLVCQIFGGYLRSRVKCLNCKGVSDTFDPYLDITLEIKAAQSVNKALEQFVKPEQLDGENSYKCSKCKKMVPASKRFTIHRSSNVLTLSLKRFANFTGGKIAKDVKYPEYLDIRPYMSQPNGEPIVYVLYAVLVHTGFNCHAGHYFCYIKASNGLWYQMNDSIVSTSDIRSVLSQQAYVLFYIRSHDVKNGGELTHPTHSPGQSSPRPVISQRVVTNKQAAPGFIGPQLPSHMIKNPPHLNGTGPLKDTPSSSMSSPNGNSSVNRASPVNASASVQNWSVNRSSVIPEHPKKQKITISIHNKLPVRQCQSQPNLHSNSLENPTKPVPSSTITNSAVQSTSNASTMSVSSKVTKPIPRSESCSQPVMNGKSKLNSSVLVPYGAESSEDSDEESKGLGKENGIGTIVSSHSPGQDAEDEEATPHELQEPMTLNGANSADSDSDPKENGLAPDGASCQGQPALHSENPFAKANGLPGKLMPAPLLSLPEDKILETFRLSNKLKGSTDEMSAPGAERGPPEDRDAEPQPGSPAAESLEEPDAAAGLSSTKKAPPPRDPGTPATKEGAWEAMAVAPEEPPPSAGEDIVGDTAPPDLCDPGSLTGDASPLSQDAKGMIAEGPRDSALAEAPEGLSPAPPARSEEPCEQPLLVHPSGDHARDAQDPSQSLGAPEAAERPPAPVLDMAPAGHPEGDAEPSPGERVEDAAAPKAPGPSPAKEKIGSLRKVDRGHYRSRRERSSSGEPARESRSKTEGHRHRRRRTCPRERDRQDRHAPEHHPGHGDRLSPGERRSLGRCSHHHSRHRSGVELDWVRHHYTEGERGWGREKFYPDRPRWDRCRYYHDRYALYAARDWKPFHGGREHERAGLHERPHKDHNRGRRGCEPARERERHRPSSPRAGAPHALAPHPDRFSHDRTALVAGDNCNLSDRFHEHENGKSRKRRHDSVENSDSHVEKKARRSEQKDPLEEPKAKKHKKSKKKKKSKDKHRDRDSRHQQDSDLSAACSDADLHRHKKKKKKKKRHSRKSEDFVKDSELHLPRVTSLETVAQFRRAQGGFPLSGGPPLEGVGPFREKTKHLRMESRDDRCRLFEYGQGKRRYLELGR
# Procedure, shortened: (§1)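 Fragment (200 µM) or vehicle was incubated for 3 h with triplicate HEK293T lysate samples of 495 µg, which were then treated with Biotin-Ahx-Ub-VS at 0.5 µM final for 1 h. Labelled DUBs were enriched on NeutrAvidin, digested with LysC and trypsin, and analysed by diaPASEF LC-MS/MS. Values are average log2 fragment/vehicle ratios from an unpaired t-test on global-median-normalised Spectronaut label-free quantities, using proteins with ≥2 unique peptides.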
# [2] = target: USP46 (UniProt P62068)
# Sequence of USP46 (P62068 whole entry): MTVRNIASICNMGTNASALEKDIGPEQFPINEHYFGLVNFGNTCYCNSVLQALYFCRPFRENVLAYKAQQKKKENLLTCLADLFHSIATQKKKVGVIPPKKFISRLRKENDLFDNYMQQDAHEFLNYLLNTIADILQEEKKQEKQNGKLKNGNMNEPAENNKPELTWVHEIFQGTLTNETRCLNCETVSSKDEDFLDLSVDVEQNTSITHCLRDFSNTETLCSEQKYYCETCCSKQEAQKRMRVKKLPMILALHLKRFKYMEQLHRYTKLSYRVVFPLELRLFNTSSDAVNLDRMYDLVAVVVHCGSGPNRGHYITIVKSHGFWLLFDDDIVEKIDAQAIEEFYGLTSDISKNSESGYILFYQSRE
# Procedure, shortened: as §1
# [3] = target: T2, USP47 (UniProt Q96K76)
# T2 sequence (whole entry): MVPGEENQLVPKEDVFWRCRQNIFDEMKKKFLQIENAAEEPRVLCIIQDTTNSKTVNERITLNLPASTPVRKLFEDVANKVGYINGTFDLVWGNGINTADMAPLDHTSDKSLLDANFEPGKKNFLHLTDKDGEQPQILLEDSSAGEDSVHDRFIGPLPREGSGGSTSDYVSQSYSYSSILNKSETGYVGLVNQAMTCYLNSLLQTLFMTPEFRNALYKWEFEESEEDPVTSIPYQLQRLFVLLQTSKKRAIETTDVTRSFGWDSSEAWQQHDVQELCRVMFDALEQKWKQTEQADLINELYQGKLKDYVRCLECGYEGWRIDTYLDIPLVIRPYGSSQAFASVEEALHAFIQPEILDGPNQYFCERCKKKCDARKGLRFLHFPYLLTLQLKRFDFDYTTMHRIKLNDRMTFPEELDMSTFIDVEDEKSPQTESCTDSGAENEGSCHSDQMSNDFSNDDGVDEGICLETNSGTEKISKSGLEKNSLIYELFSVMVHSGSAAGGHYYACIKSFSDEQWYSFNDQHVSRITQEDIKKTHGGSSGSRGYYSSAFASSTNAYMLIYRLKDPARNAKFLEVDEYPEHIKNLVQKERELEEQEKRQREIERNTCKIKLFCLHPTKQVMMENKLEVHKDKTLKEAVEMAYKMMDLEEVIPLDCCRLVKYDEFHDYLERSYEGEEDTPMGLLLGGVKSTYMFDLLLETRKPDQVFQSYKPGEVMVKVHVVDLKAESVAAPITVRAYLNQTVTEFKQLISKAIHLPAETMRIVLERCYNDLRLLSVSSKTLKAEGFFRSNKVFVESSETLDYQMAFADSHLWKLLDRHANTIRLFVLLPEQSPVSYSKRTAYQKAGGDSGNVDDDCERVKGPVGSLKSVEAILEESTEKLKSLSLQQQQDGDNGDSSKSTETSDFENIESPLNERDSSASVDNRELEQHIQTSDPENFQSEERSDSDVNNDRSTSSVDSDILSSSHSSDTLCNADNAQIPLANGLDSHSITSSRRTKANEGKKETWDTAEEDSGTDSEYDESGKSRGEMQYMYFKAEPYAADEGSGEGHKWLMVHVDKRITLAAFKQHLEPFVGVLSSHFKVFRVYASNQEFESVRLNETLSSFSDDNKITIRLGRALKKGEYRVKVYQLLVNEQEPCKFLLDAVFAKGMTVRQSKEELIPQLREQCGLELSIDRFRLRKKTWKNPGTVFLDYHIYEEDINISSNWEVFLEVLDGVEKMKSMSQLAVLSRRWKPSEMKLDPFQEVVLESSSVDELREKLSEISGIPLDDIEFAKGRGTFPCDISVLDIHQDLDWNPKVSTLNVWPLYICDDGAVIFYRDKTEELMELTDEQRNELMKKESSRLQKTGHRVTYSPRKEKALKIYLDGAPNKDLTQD
# Procedure, shortened: as §1
# [4] = target: T3, USP48 (UniProt Q86UV5)
# T3 sequence (whole entry): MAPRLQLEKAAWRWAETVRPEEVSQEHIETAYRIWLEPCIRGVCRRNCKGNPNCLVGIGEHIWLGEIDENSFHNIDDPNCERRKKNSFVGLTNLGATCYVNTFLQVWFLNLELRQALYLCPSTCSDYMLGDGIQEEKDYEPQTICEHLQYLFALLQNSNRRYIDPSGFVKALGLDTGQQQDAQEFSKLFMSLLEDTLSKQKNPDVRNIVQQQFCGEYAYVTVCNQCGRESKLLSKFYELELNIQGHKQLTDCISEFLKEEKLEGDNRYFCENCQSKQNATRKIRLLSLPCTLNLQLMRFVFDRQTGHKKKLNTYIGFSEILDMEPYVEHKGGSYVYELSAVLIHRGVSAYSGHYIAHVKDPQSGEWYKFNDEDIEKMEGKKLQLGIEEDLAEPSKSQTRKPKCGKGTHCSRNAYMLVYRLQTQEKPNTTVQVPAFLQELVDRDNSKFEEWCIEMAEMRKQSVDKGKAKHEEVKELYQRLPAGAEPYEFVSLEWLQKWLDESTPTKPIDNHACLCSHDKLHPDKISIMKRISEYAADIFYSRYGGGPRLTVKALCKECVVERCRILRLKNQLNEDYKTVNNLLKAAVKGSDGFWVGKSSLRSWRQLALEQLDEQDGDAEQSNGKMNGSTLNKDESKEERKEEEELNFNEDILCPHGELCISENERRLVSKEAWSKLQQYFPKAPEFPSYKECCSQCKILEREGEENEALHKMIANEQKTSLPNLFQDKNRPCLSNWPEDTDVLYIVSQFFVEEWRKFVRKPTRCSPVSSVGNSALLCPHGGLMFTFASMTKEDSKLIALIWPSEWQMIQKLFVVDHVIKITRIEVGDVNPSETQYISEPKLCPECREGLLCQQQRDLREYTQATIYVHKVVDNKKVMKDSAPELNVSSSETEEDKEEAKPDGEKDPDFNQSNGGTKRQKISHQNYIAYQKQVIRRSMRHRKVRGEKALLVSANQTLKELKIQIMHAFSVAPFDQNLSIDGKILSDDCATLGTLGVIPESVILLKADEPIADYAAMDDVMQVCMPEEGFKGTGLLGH
# Procedure, shortened: as §1
# [5] = target: T4, USP5 (UniProt P45974)
# T4 sequence (whole entry): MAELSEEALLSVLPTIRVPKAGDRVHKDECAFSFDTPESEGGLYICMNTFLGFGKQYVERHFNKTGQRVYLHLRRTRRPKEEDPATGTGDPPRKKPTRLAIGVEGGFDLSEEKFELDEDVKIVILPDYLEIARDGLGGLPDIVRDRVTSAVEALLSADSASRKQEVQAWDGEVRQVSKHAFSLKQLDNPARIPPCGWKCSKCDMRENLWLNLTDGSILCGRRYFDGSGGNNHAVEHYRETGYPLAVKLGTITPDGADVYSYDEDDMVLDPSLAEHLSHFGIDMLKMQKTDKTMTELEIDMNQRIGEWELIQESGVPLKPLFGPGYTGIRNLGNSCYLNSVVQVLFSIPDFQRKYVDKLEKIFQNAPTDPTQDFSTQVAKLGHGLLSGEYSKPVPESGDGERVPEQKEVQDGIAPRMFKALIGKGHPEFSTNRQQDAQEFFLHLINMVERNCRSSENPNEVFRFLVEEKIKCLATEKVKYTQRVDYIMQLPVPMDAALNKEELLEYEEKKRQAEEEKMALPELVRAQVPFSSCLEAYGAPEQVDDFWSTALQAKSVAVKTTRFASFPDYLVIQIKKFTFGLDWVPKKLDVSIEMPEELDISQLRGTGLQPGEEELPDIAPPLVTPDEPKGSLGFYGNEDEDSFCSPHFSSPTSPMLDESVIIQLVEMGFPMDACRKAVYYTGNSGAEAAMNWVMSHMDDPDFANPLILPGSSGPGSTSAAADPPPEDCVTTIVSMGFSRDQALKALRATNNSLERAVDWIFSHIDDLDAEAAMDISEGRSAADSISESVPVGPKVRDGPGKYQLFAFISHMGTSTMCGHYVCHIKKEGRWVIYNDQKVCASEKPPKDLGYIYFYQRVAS
# Procedure, shortened: as §1
# [6] = target: USP54 (UniProt Q70EL1)
# Sequence of USP54 (Q70EL1 whole entry): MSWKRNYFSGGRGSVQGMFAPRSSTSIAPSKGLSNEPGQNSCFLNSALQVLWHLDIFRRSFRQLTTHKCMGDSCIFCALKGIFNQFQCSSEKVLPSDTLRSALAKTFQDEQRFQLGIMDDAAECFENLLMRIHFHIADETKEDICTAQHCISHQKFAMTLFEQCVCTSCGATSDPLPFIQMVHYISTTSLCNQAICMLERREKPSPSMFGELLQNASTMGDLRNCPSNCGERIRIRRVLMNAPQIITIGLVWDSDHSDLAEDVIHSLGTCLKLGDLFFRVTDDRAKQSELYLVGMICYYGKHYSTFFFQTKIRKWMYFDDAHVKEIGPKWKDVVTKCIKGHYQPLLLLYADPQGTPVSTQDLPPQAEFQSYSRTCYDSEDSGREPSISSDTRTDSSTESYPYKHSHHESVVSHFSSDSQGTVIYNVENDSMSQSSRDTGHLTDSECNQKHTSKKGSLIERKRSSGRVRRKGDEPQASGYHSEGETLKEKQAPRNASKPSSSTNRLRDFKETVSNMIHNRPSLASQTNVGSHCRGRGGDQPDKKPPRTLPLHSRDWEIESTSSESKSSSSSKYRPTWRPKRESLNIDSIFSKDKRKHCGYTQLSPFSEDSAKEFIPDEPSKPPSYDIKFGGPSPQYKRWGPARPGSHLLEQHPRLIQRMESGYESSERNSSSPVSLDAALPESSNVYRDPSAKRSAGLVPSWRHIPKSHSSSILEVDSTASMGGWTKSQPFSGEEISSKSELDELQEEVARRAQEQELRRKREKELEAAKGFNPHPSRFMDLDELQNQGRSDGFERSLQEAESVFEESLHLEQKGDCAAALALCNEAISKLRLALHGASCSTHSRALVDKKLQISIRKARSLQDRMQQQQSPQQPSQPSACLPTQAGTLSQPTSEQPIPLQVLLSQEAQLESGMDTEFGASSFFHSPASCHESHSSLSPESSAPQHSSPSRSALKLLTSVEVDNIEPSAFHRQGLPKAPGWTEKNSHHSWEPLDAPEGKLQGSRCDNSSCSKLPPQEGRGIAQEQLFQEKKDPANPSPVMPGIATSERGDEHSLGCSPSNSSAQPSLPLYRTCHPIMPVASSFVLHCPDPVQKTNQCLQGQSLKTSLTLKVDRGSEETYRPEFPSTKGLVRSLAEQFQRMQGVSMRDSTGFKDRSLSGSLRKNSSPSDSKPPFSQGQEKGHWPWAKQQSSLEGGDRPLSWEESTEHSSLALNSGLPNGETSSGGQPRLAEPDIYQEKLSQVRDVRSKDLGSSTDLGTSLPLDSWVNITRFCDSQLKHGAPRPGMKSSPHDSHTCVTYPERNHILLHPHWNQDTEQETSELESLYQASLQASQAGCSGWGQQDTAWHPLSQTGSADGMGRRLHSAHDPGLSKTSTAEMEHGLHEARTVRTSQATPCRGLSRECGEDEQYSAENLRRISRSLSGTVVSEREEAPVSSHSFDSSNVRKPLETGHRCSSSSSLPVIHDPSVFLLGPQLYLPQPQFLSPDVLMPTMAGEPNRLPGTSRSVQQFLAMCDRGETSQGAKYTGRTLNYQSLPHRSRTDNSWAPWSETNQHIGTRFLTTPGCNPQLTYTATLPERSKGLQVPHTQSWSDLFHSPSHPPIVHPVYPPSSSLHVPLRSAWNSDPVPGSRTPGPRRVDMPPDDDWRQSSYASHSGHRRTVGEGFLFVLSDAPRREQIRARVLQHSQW
# Procedure, shortened: as §1
# [7] = target: USP7 (UniProt Q93009)
# Sequence of USP7 (Q93009 whole entry, looked up): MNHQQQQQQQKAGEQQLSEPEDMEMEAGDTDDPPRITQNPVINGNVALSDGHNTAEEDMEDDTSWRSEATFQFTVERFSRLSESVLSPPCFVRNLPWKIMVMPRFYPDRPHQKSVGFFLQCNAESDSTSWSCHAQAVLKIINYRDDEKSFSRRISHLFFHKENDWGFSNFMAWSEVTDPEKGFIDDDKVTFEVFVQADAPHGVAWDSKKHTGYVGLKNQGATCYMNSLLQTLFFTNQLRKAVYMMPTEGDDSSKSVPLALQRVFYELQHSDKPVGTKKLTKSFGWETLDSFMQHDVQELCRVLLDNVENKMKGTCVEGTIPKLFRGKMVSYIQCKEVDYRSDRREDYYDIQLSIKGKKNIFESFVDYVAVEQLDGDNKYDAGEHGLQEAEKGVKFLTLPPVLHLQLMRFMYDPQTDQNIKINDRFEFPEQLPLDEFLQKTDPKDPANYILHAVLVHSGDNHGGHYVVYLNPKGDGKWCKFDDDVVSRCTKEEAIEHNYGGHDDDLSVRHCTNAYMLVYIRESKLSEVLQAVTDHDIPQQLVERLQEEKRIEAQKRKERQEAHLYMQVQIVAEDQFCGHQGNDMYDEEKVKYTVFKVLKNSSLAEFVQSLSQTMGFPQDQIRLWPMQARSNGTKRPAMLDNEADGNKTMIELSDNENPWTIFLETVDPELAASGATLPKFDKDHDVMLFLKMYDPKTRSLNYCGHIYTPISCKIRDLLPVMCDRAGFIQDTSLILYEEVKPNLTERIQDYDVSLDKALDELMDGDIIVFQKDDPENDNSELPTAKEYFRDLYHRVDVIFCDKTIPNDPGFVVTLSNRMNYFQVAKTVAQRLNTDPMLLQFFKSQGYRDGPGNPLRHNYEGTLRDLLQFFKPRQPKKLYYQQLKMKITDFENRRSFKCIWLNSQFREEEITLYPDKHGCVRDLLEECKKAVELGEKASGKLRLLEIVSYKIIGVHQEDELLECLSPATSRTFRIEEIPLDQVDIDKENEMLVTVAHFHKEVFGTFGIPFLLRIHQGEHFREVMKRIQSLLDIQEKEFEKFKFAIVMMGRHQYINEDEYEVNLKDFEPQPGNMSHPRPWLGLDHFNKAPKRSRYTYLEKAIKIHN
# Procedure, shortened: as §1
# [8] = target: T5, USP8 (UniProt P40818)
# T5 sequence (whole entry): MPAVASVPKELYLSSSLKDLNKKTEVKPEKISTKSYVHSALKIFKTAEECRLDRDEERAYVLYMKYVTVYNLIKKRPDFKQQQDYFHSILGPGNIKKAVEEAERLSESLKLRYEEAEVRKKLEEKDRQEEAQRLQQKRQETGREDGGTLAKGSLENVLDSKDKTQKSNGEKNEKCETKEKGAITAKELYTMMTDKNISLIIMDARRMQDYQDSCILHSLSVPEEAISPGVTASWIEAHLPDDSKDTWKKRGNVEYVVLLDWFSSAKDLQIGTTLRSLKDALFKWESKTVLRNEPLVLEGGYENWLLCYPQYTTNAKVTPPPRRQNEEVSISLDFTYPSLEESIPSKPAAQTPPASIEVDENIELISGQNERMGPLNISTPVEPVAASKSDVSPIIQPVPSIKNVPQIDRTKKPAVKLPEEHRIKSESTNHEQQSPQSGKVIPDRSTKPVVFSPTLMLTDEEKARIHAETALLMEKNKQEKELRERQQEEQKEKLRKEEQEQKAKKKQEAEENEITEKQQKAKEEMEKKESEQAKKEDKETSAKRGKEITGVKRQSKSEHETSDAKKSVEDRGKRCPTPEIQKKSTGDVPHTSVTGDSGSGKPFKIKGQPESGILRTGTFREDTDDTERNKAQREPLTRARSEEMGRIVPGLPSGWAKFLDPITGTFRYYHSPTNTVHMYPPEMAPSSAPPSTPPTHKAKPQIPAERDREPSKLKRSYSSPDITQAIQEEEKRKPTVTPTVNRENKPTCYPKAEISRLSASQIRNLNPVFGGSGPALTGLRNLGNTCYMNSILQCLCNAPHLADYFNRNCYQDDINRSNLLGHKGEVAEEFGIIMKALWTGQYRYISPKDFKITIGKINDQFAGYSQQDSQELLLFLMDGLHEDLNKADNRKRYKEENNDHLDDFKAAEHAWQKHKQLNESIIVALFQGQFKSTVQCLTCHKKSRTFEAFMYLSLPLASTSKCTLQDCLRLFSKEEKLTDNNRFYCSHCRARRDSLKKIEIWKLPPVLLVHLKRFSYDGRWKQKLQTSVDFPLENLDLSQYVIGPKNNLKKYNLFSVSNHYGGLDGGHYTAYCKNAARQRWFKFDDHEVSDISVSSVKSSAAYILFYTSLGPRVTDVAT
# Procedure, shortened: as §1
smiles,measurement,setting,value
Cc1n[nH]c2c1CN(C(=O)CCl)CC2,log2 ratio of Biotin-Ahx-Ub-VS probe labelling,[1],0.421
same,log2 ratio of Biotin-Ahx-Ub-VS probe labelling,[2],-0.91
same,log2 ratio of Biotin-Ahx-Ub-VS probe labelling,[3],-1.08 (active)
same,log2 ratio of Biotin-Ahx-Ub-VS probe labelling,[4],-0.779
same,log2 ratio of Biotin-Ahx-Ub-VS probe labelling,[5],-0.67
same,log2 ratio of Biotin-Ahx-Ub-VS probe labelling,[6],0.337
same,log2 ratio of Biotin-Ahx-Ub-VS probe labelling,[7],-0.758
same,log2 ratio of Biotin-Ahx-Ub-VS probe labelling,[8],-1.11 (active)
